Source: PubChem BioAssay AID1508600 (Functional Genomics Laboratory (NCATS/FGL), 2020)
The whole screen tested about 53,000 sequences, of which about 3,700 (7%) were called active.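 How the source made its calls: active means gene knockdowns whose robust z-score for IL-1 alpha signal is at least 2 or at most -2, so actives lie on both sides; inactive means the rest.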 Shown is part of a subset that was picked to be rich in actives.

Assay: Components of the Cytosolic LPS Sensing Pathway: Gene Identification via Genome-wide siRNA Screen;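 further: robust z of the log signal after scaling to non-targeting control siRNA wells of the plate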
Settings: RAW264.7 macrophages, IL-1a HTRF, actives lie on both sides, screened at 100 nM (by protocol), cells primed 5 h with Pam3CSK4 first
How it was run: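 Cells (RAW264.7, 1×10^4 per well) were transfected with siRNA at 100 nM and cultured 48h at 37 degrees C. Pam3CSK4 was added for 5 hours; LipidA transfection followed for 24 hour. IL-1a was then measured by HTRF.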

z-score, inactive:
GGCCAUCAAGGUCUUUUCUTT against Washc1 -1.34, GGGAAAAAAAAAAAUCACCTT against Syne3 -0.254, CCAUAUGGUAACCAAACCGTT against Ldb1 -0.896, CGUGGUCGUGAGAUGUUUGTT against Chid1 1.35, GGACCUGUAUUCACACCUUTT against Wdr61 0.0931, GGUCCUUCGUAGUUGUGGUTT against Sp110 1.33, CCUUUAUGAAUGAACAGGGTT against Cnot7 -0.266, GGCAUUGACAUCAUGUACUTT against Agxt 1.1, GGAGUGAAGGCCAGCUGAATT against Son -0.848, GGGUUUGGACUGAUAUACUTT against Vrk2 -0.465, CCAUGGCCAAGAACUAGUUTT against Hp 1.26, CCUUCAUUCUCAUUGGCAUTT against Olfr591 -0.163, GGACAAGACCAGCAAAUACTT against Six6 -1.58, GGAUGAAGAACUGACUCCGTT against Mboat2 -0.108, GGAACAACGGAAAAGCGAGTT against Ankrd1 1.25, GGUUGUUGAAAAGUCUUUATT against Rasa2 -0.102, CCUCUAUGUGAGAUUUGAGTT against Mamdc2 -0.917, GGAUCACUUUGACCACAACTT against Rab31 1.43, GGGAAUAUUCAGUUGACAATT against Iigp1 -1.14, GGCCAACUCACCUUUCUAGTT against D630023F18Rik 1.84, GGGAGAUUCAUUUUCCCAGTT against Rnf43 0.0663, GCUGUUGGUUUCUACUCACTT against Adam21 -0.0536, CCUGAAAGCUAAUAUGAAATT against Defb44-ps 0.0593, GGCUUUCGCUAGAAAACUCTT against Sftpc 0.531, GCUUAUUUGUGGUACACGGTT against D030056L22Rik 0.112, GGAUAAAGGAAAAGAAACATT against Rcvrn -1.34, GGUUCAUCUUUCAAAUCUATT against Kpna4 -0.676, GGAAGAGAUGAAGAAAAUGTT against Cetn1 -1.01, GCUCUAUUUGACCACCUCATT against Gdpd1 -0.898, GCAAUGUUCUCCGUAAACATT against Acss2 1.15, CGAACAGUGCUUCGUAUGUTT against Lims1 -1.04, GGGCUCUGAAUUGAAGAAATT against Ralgps2 -0.163, GGUGUGUGGUGUUAAAAAATT against Mybph -0.81, GGUGAACUGGUCUACAACATT against Muc2 0.34, CGUUCAUGUUGUAAGUAUCTT against Olfr1196 0.461, CCGCUUUCUUGCCAUUCACTT against Olfr576 -0.266, GCGAGGAAAGAGCACUGUATT against Fam107a -0.103, CCUGUGAAAGAUGCUUAUATT against Capn7 -1.65, GUAAGGUCACCGGGUUGCATT against Lor 0.547, GCUACUUCGGGAAUUUUACTT against Ttc21a -1.16, GGACUUUGUCACCAUGACGTT against Pef1 0.105, GGCCUUAAAAUACCUUUGATT against Srpx 1.12, CCAUUUUAACCAAUGGUGUTT against Olfr572 -1.06, GGUGGAUUUUGAAACUAUUTT against Pcdhb17 1.11, GGCCCAAACCUUAAAGUCCTT against Smyd4 -0.194, CCAAGGGUUGUUAAGUAUUTT against Cdh26 1.08, GGGCAACAUUUUUCAGUGCTT against Prox1 0.722, GGUACACUGGUAUACGUAUTT against Samd9l -1.45, GUCACUGUGAUGGGAAAUUTT against Olfr895 -0.847, GGAGAGUCCACUAAUACUGTT against Dmrt3 0.217, GGGUACGUUCAAGUGCUUCTT against Agtpbp1 1.74, GGAACAUAACUCUUGUAUATT against Dhx35 -1.52, GGAACAAUGCUCAAUUUUUTT against Rfc1 1.63, GGGCUUUUACUCCUACCUGTT against Slc43a2 -0.794, CGACCUUCAAGGCAAUAUUTT against Anapc2 -0.573, CCUAUAAAGCUCUAAAGGATT against Caprin1 0.115, GCUUUACUAUGUGAGAAAUTT against Ryk -1.89, GCUCUUAGAGAUUUGUUUGTT against Usp14 0.389, GGACAAAGCAAUCCACAUCTT against Wdr55 -0.564, GCCCGUCCUGUUUGGAUUATT against Wdr53 0.501, GGUGACAAUAAAUUUGGAUTT against Tmem143 1.09, GGUGCUAAAUAAGACAAUGTT against Psma4 -1.76, GGGCUGUUAUUUCAAGAAATT against Galnt13 -0.173, GCCAAUAUUUGUUUUUGAGTT against Ranbp3l 0.0685, GGAGCUUGCCAUAUUCCUCTT against Leprotl1 0.915, GCCCACCGACUUUAUUAACTT against Tfap2d 0.541, UGGUGAAUACCAGUCUAAUTT against Tnfrsf23 0.0551, CGUUCUCUUGAAAUAAGCCTT against Pogk -0.147, CCCUCAAUGCUGGAAAACCTT against Nol4 -1.43, GGACCUGUCUUCAUUGGAGTT against Ngb 0.981, UGAUAUCGGAACAGAGAUGTT against Tbx15 -0.467, GGACGAUUCCCAGUUUCUGTT against Phf1 1.25, GCGUGGAUAGUUUCACAGCTT against Fbp1 -0.142, GGUUGAACUCAAAGUAAAGTT against Preb -1.18, GGCAGUCUUAUAAUUCAUCTT against Zfp944 -1.08, GGACCUUCGUGAGAAUUUCTT against Mst1 0.521, GGAGUUAAAACCAUCGUGATT against D16Ertd472e 0.725, GCAAACUGUCCUAUCUUGGTT against Cacna1d 0.84, GCUGAGAGACUUGUGAAAUTT against Ndufb11 1.06, GCCUCACAGAUUGAUAAUATT against Akt3 -1.23, GGCUAAAGGCCUUCUUUUUTT against Reep3 0.622, GCAACUCAGAAUGUAGUGUTT against Gnai1 0.298, GGUUCGUCAUACCUCCUCATT against C77080 -0.00884, GGACAAUAGGAGCCUUUAATT against Vmn1r211 0.125, GGAAAAUGAUAGCAGACAUTT against Zfp810 -1.72

z-score, active:
GGCACCCGAGUAGGUCAAATT against Carhsp1 6.02, GCCUCCUACUGGUUCCAAATT against Commd7 2.05, GGACACCAAUCACAUUUGATT against Cngb3 -2.21, GCUUGGCCGUGAUUGUUGCTT against Fndc10 2.35, GGCAAAGAGUGGUAAGAGUTT against Olfr1166 -2.72, GCAAGAUCCCGACACAUACTT against Tead4 -2.22, GGGUCUGAUCACUUAUAUUTT against Lysmd3 2.02, GGUUUUAGGACACCUGGUUTT against Gys1 2.13, GGAAUCUUUAGACCAUCUCTT against Myh1 5.3, GGAAAACCAGCACAAUUUATT against Cadm1 2.49, GGACAUGGAACUGGAUGAATT against Ciita -2.49, CGUUGCUGUUGUGGUCUUGTT against Olfr1232 -2.71, GGUCAAAGAUGGAGUAAAUTT against Tmem87a -2.31, GGUUCACAGUAACCAUUGGTT against Zc3h18 -2.45, CCUAGACGUGACUUAAUAUTT against Rabggtb 2.09, GGAUGCUGUAACACUUUAUTT against Bcl6 3.31, CGCAGUGAUUAUGACCUCCTT against Thegl -2.34, GGUCAUCCUUUUUCAGUACTT against Lhx6 2.28, GGCUCAGUGAAGGCAAGUUTT against Hspb2 2.56, GGUUUGAGAAAUUGGACAUTT against Pou6f1 3.72, GGUCUGAGCCUUGUCUUUATT against Pdx1 2.92, CCAGAUCGGGAAAAAGGGUTT against Tsn -2.04, GGCAGUGUGUUAGAUUCUUTT against Cts3 2.35
